The nature of assay [1]: NCI Yeast Anticancer Drug Screen. Data for the rad50 strain (AID 155).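 Note: 0% = growth of vehicle-only cultures of the same strain.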 The note with it: S. cerevisiae rad50 strain growth inhibition; at 50.0 µM; stronger effect = higher value. The essentials:
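Inhibition values express reduced yeast growth in compound-treated cultures relative to vehicle-treated controls.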

A short description of assay [2]: NCI Yeast Anticancer Drug Screen. Data for the mec2-1 strain (AID 157). As to conditions: S. cerevisiae mec2-1 strain, at 50.0 µM, stronger effect = higher value. The essentials: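 Strain: mec2-1 (DNA repair/cell cycle alteration). Compound exposure, then growth measured; inhibition expressed relative to vehicle.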
A short description of assay [3]: NCI Yeast Anticancer Drug Screen. Data for the sgs1 mgt1 strain (AID 161).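 Note: 0% = growth of cultures given vehicle only.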 As to conditions: S. cerevisiae sgs1 mgt1 strain, at 50.0 µM, stronger effect = higher value. The essentials:
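Genetically altered yeast, compound exposure, growth inhibition relative to vehicle.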

A short description of assay [4]: NCI Yeast Anticancer Drug Screen. Data for the cln2 rad14 strain (AID 165).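 Note: 0% = growth equal to vehicle treated cultures.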 As to conditions: S. cerevisiae cln2 rad14 strain, at 50.0 µM, stronger effect = higher value. In outline:
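Compounds are applied to the cln2 rad14 yeast strain, and growth is then compared with that of vehicle-treated cultures to give inhibition.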

Assay [5] is described as follows: NCI Yeast Anticancer Drug Screen. Data for the bub3 strain (AID 167). As to conditions: S. cerevisiae bub3 mutant strain, at 50.0 µM, stronger effect = higher value. The essentials:
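Steps: expose the mutant yeast strain to compound; grow alongside vehicle-treated cultures; measure growth; express inhibition against the vehicle cultures.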

A short description of assay [6]: NCI Yeast Anticancer Drug Screen. Data for the mlh1 rad18 strain (AID 175). As to conditions: S. cerevisiae mlh1 rad18 strain growth inhibition; at 50.0 µM; stronger effect = higher value. In outline: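 Read-out is yeast growth inhibition, calculated against vehicle-only controls. The compound was applied to a strain engineered with DNA damage repair alterations.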

Each structure is given as a SMILES string. About 79,000 compounds went through this panel and 15% of them were active in at least one assay; those are over-represented in the sample as a whole. Unmarked numbers belong to inactive results. Active and inactive are the calls of the source. Cut-off read from the data, not from the text of the source: active = growth inhibition above about 70%; inactive = the rest.

As for `CC1(C)OC2OC(CI)C3OC(C)(C)OC3C2O1` (stereo unspecified), the growth inhibition in assay [1] was 5.7%; in assay [2], 2.8%; in assay [3] it was -1.75%; in assay [4] it was 34.5%; in assay [5], 12.6%; in assay [6] it was -1.45%.
Consider `O=C1CSC(c2cccc(Cl)c2)N1CCN1C(=O)CSC1c1cccc(Cl)c1` (stereo unspecified), for which the growth inhibition in assay [1] was -14.6%; in assay [2] it was 9%; in assay [3], -2.55%; in assay [4] it was -20.8%; in assay [5], 2.75%; in assay [6], -6.6%.
For the molecule `C=CCSS/C=C/CS(=O)CC=C` (stereo unspecified), the growth inhibition in assay [1] is 22.6%; in assay [2], 54%; in assay [3], 75.3% (active); in assay [4], 32%; in assay [5] it was 78.3% (active); in assay [6] it was -19.3%.
`O=Cc1ccc2ccccc2c1`: the growth inhibition in assay [1] was 33.5%; in assay [2], -12%; in assay [3], -7.45%; in assay [4] it was -57.5%; in assay [5], 16.8%; in assay [6] it was 30.8%.
On to `CCOC(=O)C1CC1Cc1ccccc1` (stereo unspecified), for which the growth inhibition in assay [1] is -18.1%; in assay [2], -9.95%; in assay [3], -2.2%; in assay [4], -7.2%; in assay [5], 6.05%; in assay [6], -2.95%.
On to `CC(=O)OC1CCC2(C)C(C1)CC(OC(C)=O)C1C2CC(OC(C)=O)C2(C)C(C(C)CC=C(c3ccccc3)c3ccccc3)CCC12` (stereo unspecified), for which the growth inhibition is 0.1% in assay [1]; 11.6% in assay [2]; -4.1% in assay [3]; -13.7% in assay [4]; -39.9% in assay [5]; 8.45% in assay [6].
`Cc1ccccc1NC(=O)c1ccc(C(=O)Nc2ccccc2C)cc1`: the growth inhibition was 11% in assay [1]; -10.8% in assay [2]; 9.2% in assay [3]; 7.8% in assay [4]; 1.05% in assay [5]; 35.9% in assay [6].
As for `O=C(/C=C/C(=O)NCc1ccccc1)NCc1ccccc1`, the growth inhibition in assay [1] is -0.2%; in assay [2], 0.4%; in assay [3], 16.9%; in assay [4], -11.1%; in assay [5], 4.7%; in assay [6], -5.95%.
Regarding `C=C1C(=O)C23C(O)CC4C5(C)CCCC4(C(O)OC5)C2C(OC(C)=O)CC1C3O` (stereo unspecified), the growth inhibition in assay [1] is 10.3%; in assay [2], 8.45%; in assay [3] it was 11.4%; in assay [4] it was 10.1%; in assay [5], -7.3%; in assay [6], 0.75%.
In the case of `COC(=O)/C(C#N)=C(/NCCN)Nc1ccccc1`, the growth inhibition in assay [1] was -10.5%; in assay [2], -16.4%; in assay [3], -39%; in assay [4] it was 10.1%; in assay [5], -3.1%; in assay [6], -8.15%.
On to `CC(N)(CCBr)C(=O)O` (stereo unspecified), for which the growth inhibition in assay [1] is 3.85%; in assay [2], 5.2%; in assay [3], -0.05%; in assay [4], -4.75%; in assay [5] it was -5.95%; in assay [6] it was -17.4%.
Take `CCCCCn1c(=O)c2c(=O)[nH][nH]c2c2ccccc21`: the growth inhibition was -16.3% in assay [1]; -7.9% in assay [2]; -9.55% in assay [3]; -69.6% in assay [4]; -1.3% in assay [5]; -22.5% in assay [6].
On to `CCCC(CCCC(=O)O)C(=O)O` (stereo unspecified), for which the growth inhibition was -4% in assay [1]; -9.8% in assay [2]; 0.95% in assay [3]; -8.2% in assay [4]; 11.9% in assay [5]; 6.1% in assay [6].
For the molecule `CSC1=N/C(=C\c2ccc(C)cc2)C(=O)N1`, the growth inhibition in assay [1] is -35.5%; in assay [2], 0.3%; in assay [3], 20.2%; in assay [4] it was 0.85%; in assay [5], -6.35%; in assay [6], -10.5%.
On to `O=C(O)c1cc(Cl)c(Cl)s1`, for which the growth inhibition was 13.2% in assay [1]; -20.1% in assay [2]; 16.7% in assay [3]; -68.9% in assay [4]; -18.3% in assay [5]; -1.9% in assay [6].
As to `CC(C)OC(=O)C1=C(C(=O)OC(C)C)CCCC1`, the growth inhibition in assay [1] is 4.8%; in assay [2], 21.6%; in assay [3], 4.4%; in assay [4] it was 13.2%; in assay [5] it was 3.1%; in assay [6], 13.7%.
`Cc1ccc2ccc(=O)oc2c1`: the growth inhibition is 7.9% in assay [1]; 1.05% in assay [2]; 2.85% in assay [3]; 7.45% in assay [4]; 13.8% in assay [5]; 6.85% in assay [6].
In the case of `Cc1cc(O)c(C)c(C)c1C`, the growth inhibition is -1.05% in assay [1]; -6.55% in assay [2]; 4.5% in assay [3]; 2.1% in assay [4]; -9.85% in assay [5]; 12.1% in assay [6].
Take `CC1SCC(C)(C)NC1=O` (stereo unspecified): the growth inhibition is 3.85% in assay [1]; 5.15% in assay [2]; -3.95% in assay [3]; -8.5% in assay [4]; 5.7% in assay [5]; 0.55% in assay [6].
On to `COC(=O)N/N=C(\C)C(CN1CCCCC1)C(C1=C(O)c2ccccc2OC1)c1ccccc1` (stereo unspecified), for which the growth inhibition is 6.15% in assay [1]; 15.7% in assay [2]; 5.25% in assay [3]; 17.1% in assay [4]; 4.9% in assay [5]; 28.9% in assay [6].
For `Cc1ccc(S(=O)(=O)c2scc(-c3ccccc3)c2C)cc1`, the growth inhibition is -47.2% in assay [1]; -57.8% in assay [2]; -31.1% in assay [3]; -8.7% in assay [4]; -17.9% in assay [5]; -13.2% in assay [6].

The values above are taken from PubChem BioAssay (NCI).
